# Data taken from PubChem BioAssay (NCATS).
# Results filed as inconclusive are left out. A call without a number means that no potency is given here. Active and inactive are the calls of the source. Unless noted, calls follow the shape of the full dose curve.
# Experiments:
# [1] = qHTS for Inhibitors of the Functional Ribonucleoprotein Complex (vRNP) of Lassa (LASV) Arenavirus: LASV Primary Screen - GLuc reporter signal (AID 1347082; calls by dose curve; tested in HEK293 reporter line; also: nearly all actives have a fitted effect of over 60% in size; also: potency is read from the fitted curve at half-maximal effect)
# [2] = qHTS for Inhibitors of the Functional Ribonucleoprotein Complex (vRNP) of Lassa (LASV) Arenavirus: Viability assay - alamar blue signal for LASV Primary Screen (AID 1347083; calls by dose curve; tested in HEK293 reporter line; also: nearly all actives have a fitted effect of over 80% in size; also: potency is read from the fitted curve at half-maximal effect)
# [3] = Cytotoxicity counterscreen for inhibitors of SARS-CoV-2 cell entry (AID 1645845); also: nearly all actives have a fitted effect of over 50% in size; also: potency is read from the fitted curve at half-maximal effect
# Outline: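 Counterscreen run in the same HEK293-ACE2 line as the pseudotyped-particle entry assay, without particles. Viability after 48 h at 37 C was read as ATP luminescence, scaled between cell-containing and cell-free wells.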
# [4] = Primary qHTS for Huh7 cytotoxicity: counterscreen for inhibitors of MERS-S pseudotyped particle cell entry (AID 1479147); conditions: outcome: dose series up to 57.1 µM unless noted
# [5] = Primary qHTS for inhibitors of MERS-S pseudo-typed particle cell entry (AID 1479149); also: nearly all actives have a fitted effect of over 60% in size
# [6] = Primary qHTS for Vero E6 cytotoxicity: counterscreen for inhibitors of SARS-S pseudo-typed particle cell entry (AID 1479150); conditions: outcome: dose series up to 57.1 µM unless noted
# [7] = Primary qHTS to identify inhibitors of SARS-CoV-2 cell entry (AID 1645846); conditions: activity change, negative = inhibition: at 57.1 µM (top of the series) unless noted; also: nearly all actives have a fitted effect of over 45% in size; also: potency is read from the fitted curve at half-maximal effect
# Outline: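 Inhibition of spike-mediated entry was scored in human ACE2-transfected Expi293F cells. Particles were MLV-pseudotyped with Wuhan-Hu-1 S carrying a 19-aa C-terminal deletion; signal was luciferase after two days, scaled between spike PP and fusion-protein-free PP.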
# [8] = target: Alpha-galactosidase (Coffea arabica) (UniProt Q42656); assay: Counterscreen for Glucocerebrosidase Inhibitors: qHTS Assay for Coffee Bean alpha-Galactosidase at pH 5.9 (AID 998; active = well fitted curve in the direction sought with a large enough effect; an effect the other way counts as inactive or inconclusive)
# Alpha-galactosidase (Coffea arabica), sequence (Q42656 whole entry, looked up): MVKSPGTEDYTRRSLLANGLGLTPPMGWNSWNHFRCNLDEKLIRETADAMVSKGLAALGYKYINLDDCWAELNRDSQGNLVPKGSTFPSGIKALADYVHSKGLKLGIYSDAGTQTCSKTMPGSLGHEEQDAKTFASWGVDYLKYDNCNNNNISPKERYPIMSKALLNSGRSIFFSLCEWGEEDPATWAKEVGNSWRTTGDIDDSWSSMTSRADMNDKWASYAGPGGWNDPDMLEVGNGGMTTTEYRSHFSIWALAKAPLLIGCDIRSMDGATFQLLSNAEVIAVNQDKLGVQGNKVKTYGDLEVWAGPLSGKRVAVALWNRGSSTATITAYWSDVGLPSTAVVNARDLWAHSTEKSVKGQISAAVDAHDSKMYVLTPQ
# Outline: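 Enzyme 2 nM + cpd (0.7 nM–77 uM titration) + 4-MU-alpha-Gal 80 uM, pH 5.9 citrate/Tween-20, RT 20 min, NaOH/glycine stop pH 10, fluor 365/440. Normalized to no-enzyme and full-activity controls; Hill-fit AC50.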
# [9] = Validation screen for inhibitors of Lassa infection (AID 463096)
# [10] = Inducers of the Endoplasmic Reticulum Stress Response (ERSR) in human glioma: Validation (AID 504836; active = well fitted curve in the direction sought with a large enough effect; an effect the other way counts as inactive or inconclusive)
# Outline: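 Stably transfected U87-MG glioma cells carrying a GRP78-based luciferase sensor; 16 h compound incubation. Luminescence end-point read 10 min after Bright-Glo addition at room temperature.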
# [11] = target: Nucleoprotein (Lymphocytic choriomeningitis virus (strain Armstrong)) (UniProt P09992); assay: qHTS for Inhibitors of the Functional Ribonucleoprotein Complex (vRNP) of Lymphocytic Choriomeningitis Arenaviruses (LCMV): LCMV Primary Screen - GLuc reporter signal (AID 1347086); also: nearly all actives have a fitted effect of over 70% in size; also: potency is read from the fitted curve at half-maximal effect
# Nucleoprotein (Lymphocytic choriomeningitis virus (strain Armstrong)), sequence (P09992 whole entry, looked up): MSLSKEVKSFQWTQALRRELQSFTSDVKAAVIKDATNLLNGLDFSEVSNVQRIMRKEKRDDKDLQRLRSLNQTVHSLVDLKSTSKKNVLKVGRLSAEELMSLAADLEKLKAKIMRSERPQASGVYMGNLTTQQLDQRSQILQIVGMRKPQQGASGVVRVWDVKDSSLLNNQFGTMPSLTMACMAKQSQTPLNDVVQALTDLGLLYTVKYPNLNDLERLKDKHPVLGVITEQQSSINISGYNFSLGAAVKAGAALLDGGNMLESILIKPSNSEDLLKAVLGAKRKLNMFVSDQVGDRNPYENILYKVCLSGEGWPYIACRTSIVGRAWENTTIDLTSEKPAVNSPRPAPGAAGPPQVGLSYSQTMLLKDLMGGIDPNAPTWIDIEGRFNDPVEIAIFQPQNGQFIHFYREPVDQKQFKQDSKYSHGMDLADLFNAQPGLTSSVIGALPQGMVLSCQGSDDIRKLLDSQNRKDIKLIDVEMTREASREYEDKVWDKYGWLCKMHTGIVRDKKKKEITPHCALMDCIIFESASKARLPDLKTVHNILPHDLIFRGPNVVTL
# [12] = Confirmatory qHTS to identify inhibitors of SARS-CoV-2 cell entry (AID 1645844); also: potency is read from the fitted curve at half-maximal effect; nearly all actives have a fitted effect of over 45% in size
# Outline: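 HEK293-ACE2, overnight seeding; cpd 1 h, 37C/5% CO2; + SARS-CoV-2-S MLV PP (Wuhan-Hu-1, ΔC19); 48 h; Bright-Glo luminescence. Data normalised to S PP and bald PP wells.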
# [13] = VSVG counterscreen qHTS to identify inhibitors of SARS-CoV-2 cell entry (AID 1645847); also: potency is read from the fitted curve at half-maximal effect; nearly all actives have a fitted effect of over 65% in size
# Outline: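 Luminescence from a luciferase reporter, normalised to bald particle and VSV-G pseudotyped particle wells, is the read-out. Cells are HEK293 expressing human ACE2, exposed to compound 1 h before a 48 h particle infection at 37 °C.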
# [14] = qHTS profiling of the MIPE4 collection as inhibitors of Plasmodium falciparum (3D7) proliferation (AID 743344; call rule not given here); conditions: P. falciparum 3D7 in erythrocytes, SYBR Green DNA fluorescence, 72 h; at 28.5 µM (top of the series) unless noted
# Outline: (§1)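 Parasite DNA was quantified by SYBR Green I fluorescence (ex 485, em 535 nm) after overnight lysis in saponin/Triton buffer at room temperature. Cultures at 0.3% parasitemia and 2.5% hematocrit were first exposed to compound for 72 h at 37 C; signals were normalised to artemisinin (0.29 uM) and vehicle wells.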
# [15] = qHTS profiling of the MIPE4 collection as inhibitors of Plasmodium falciparum (DD2) proliferation (AID 743345; call rule not given here); conditions: P. falciparum Dd2 in erythrocytes, SYBR Green DNA, 72 h; at 28.5 µM (top of the series) unless noted
# Outline: as §1
# [16] = qHTS profiling of the MIPE4 collection as inhibitors of Plasmodium falciparum (DD2) proliferation (Rep 2) (AID 743346; call rule not given here); conditions: P. falciparum Dd2 in erythrocytes, SYBR Green DNA, 72 h; at 28.5 µM (top of the series) unless noted
# Outline: as §1
# [17] = qHTS profiling of the MIPE4 collection as inhibitors of Plasmodium falciparum (HB3) proliferation (AID 743347; call rule not given here); conditions: P. falciparum HB3 in erythrocytes, SYBR Green DNA, 72 h; at 28.5 µM (top of the series) unless noted
# Outline: as §1
# [18] = target: Cytochrome P450 3A4 (Homo sapiens) (UniProt P08684); assay: qHTS Assay for Activators of Cytochrome P450 3A4 (AID 885; active = well fitted curve in the direction sought with a large enough effect; an effect the other way counts as inactive or inconclusive; also: nearly all actives have a fitted effect of over 65% in size)
# Cytochrome P450 3A4 (Homo sapiens), sequence (P08684 whole entry, looked up): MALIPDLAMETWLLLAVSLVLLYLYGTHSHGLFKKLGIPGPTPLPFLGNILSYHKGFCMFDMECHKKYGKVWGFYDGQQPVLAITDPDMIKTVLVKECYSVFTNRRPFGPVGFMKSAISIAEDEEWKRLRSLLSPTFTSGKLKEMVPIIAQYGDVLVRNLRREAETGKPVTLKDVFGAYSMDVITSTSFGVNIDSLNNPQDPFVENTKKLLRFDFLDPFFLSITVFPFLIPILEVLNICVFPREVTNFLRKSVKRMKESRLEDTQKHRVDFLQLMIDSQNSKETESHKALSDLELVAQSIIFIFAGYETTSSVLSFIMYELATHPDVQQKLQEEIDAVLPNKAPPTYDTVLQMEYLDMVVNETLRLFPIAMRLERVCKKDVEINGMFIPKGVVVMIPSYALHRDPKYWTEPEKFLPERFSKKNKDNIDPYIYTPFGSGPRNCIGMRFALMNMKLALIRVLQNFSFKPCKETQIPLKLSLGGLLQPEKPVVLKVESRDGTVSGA
# Outline: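 Activators are scored by enhanced luminescence from CYP3A4 conversion of luciferin-PPXE (25uM, equal to KM) to luciferin, after 60 min at RT with an NADPH-regenerating system.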
# [19] = S16 Schwann cell PMP22 intronic element firefly luciferase assay (AID 624032; active = well fitted curve in the direction sought with a large enough effect; an effect the other way counts as inactive or inconclusive; also: potency is read from the fitted curve at half-maximal effect; nearly all actives have a fitted effect of over 30% in size)
# Outline: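 Rat S16 Schwann cells stably carrying firefly luciferase driven by a PMP22 intronic element, in 10% FBS, treated 24 h at 37 C. ONE-Glo luminescence normalized to PTC124 control and DMSO (0%); curves classed by r2, magnitude and activity.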
compound,measurement,setting,value
CCNc1cc(NC2CCC(O)CC2)nc(Nc2ccc3c(ccn3Cc3ccccc3)c2)n1 (stereo not drawn),Potency,[1],inactive
same,Potency,[2],inactive
same,Potency,[3],inactive
C[S+](C)CCC(N)C(=O)O (stereo not drawn),Potency,[1],inactive
same,Potency,[2],inactive
same,outcome,[4],inactive
same,Potency,[5],inactive
same,outcome,[6],inactive
same,"activity change, negative = inhibition",[7],-29.8%
C=CCn1c(=O)c2c(nc(-c3ccc(S(=O)(=O)O)cc3)n2C)n(C)c1=O,outcome,[8],inactive
same,Potency,[9],inactive
same,outcome,[10],inactive
same,Potency,[1],inactive
same,Potency,[2],inactive
same,Potency,[11],inactive
CNC(=O)c1c(F)cccc1Nc1nc(Nc2cc3c(cc2OC)CCN3C(=O)CN(C)C)nc2[nH]ccc12,Potency,[1],inactive
same,Potency,[2],inactive
same,Potency,[3],inactive
COC(=O)Nc1ccc(-c2nc(N3CCOCC3)c3cnn(C4CCN(Cc5cccnc5)CC4)c3n2)cc1,Potency,[1],0.109 µM (active)
same,Potency,[2],0.153 µM (active)
same,Potency,[12],5.41 µM (active)
same,Potency,[7],6.31 µM (active)
same,Potency,[13],9.61 µM (active)
O=c1[nH]c(=O)n([C@H]2C[C@@H](O)[C@@H](CO)O2)cc1C=CBr,outcome,[10],inactive
same,"parasite growth, % of DMSO control",[14],139%
same,"parasite growth remaining, % of DMSO control (lower = more inhibition)",[15],118%
same,"parasite growth, % of control (lower = inhibition)",[16],157%
same,"growth, % of control",[17],652%
same,Potency,[1],inactive
same,Potency,[2],inactive
same,Potency,[11],inactive
CCc1ccc(OCc2ccccc2C(=O)Nc2ccc3nc(C)cc(N)c3c2)cc1,Potency,[1],12.2 µM (active)
same,Potency,[2],21.7 µM (active)
same,Potency,[3],15.8 µM (active)
same,Potency,[7],10 µM (active)
COc1cc(F)c(F)c(Nc2ccc(I)cc2F)c1NS(=O)(=O)C1(C[C@H](O)CO)CC1,Potency,[1],inactive
same,Potency,[2],inactive
same,Potency,[11],inactive
same,Potency,[7],25.1 µM (active)
CCc1ccc(/C=C2/SC(=S)NC2=O)cc1,outcome,[10],inactive
same,Potency,[1],inactive
same,Potency,[2],inactive
same,Potency,[3],10 µM (active)
same,Potency,[7],31.6 µM (active)
CCC(C(=O)O)C1CCC(C)C(C(C)C(O)C(C)C(=O)C(CC)C2OC3(C=CC(O)[C@@]4(CC[C@](C)(C5CC[C@@](O)(CC)C(C)O5)O4)O3)C(C)CC2C)O1 (stereo partly drawn),Potency,[18],inactive
same,Potency,[19],0.361 µM (active)
same,Potency,[1],3.43 µM (active)
same,Potency,[2],4.85 µM (active)
same,Potency,[11],0.968 µM (active)
same,Potency,[3],inactive
CC(C)C(C)C=CC(C)C1CCC2C3=CC=C4CC(O)CCC4(C)C3CCC21C (stereo not drawn),"parasite growth, % of DMSO control",[14],96.2%
same,Potency,[1],27.3 µM (active)
same,Potency,[2],38.5 µM (active)
same,Potency,[11],7.69 µM (active)
same,Potency,[7],inactive
CCCn1c(=O)c2[nH]c(-c3cnn(Cc4cccc(C(F)(F)F)c4)c3)nc2n(CC)c1=O,Potency,[1],inactive
same,Potency,[2],inactive
same,Potency,[3],inactive
same,"activity change, negative = inhibition",[7],-10.8%
COc1cc(O)c2c(c1)C1OC1C[C@H](O)[C@H](O)C(=O)C=CC[C@H](C)OC2=O (stereo partly drawn),Potency,[1],34.3 µM (active)
same,Potency,[2],38.5 µM (active)
same,Potency,[11],34.3 µM (active)
same,Potency,[7],35.5 µM (active)
